{"source": "PubChem BioAssay AID686979", "about": "(National Center for Advancing Translational Sciences (NCATS), 2013)", "note": "Out of some 420,000 compounds screened, about 50,000 (12%) were called active. Not shown: some 26% with an inconclusive outcome. Calls come from the whole dose curve; as a rule, active = well fitted inhibition curve with a large enough effect; inconclusive = small, poorly fitted or top-dose-only effect; inactive = flat fitted curve, though single readings scatter. What follows is part of a selection rich in actives, with near analogues and random picks from the rest. Entries that show only a call come without a potency. Potency is the fitted concentration of half-maximal effect.", "data": [{"experiment": "qHTS for Inhibitors of human tyrosyl-DNA phosphodiesterase 1 (TDP1): qHTS in cells in presence of CPT; note: nearly all actives have a fitted effect of over 55% in size", "conditions": "chicken DT40 Tdp1-/-;hTDP1 cells + 20 nM CPT, ATP luminescence, 48 h; series mostly up to 46.2 µM", "outline": "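Chicken DT40 Tdp1-/- cells stably complemented with human TDP1 were seeded at 400 cells/well in medium containing 20 nM camptothecin, exposed to pin-transferred compounds, and grown at 37 °C for at least 48 hr. Viability was read as ATP luminescence.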", "values": [{"smiles": "Nc1ccc(C(=O)NCc2ccccc2)cc1", "Potency": "inactive"}, {"smiles": "O=C(c1ccc2c(c1)N(Cc1ccc(F)cc1)C(=O)CS2)N1CCOCC1", "Potency": "inactive"}, {"smiles": "COc1ccc(OC)c(C(C)NC(=S)Nc2ccc(S(=O)(=O)Nc3ncccn3)cc2)c1", "note": "(stereo not drawn)", "Potency": "inactive"}, {"smiles": "O=C(NNC(=O)c1ccc(-c2ccccc2)cc1)Nc1ccccc1", "Potency": "inactive"}, {"smiles": "Cc1cc(Br)ccc1NC(=O)c1sc2ncn(CC(=O)N3CCN(c4ccccn4)CC3)c(=O)c2c1C", "Potency": "inactive"}, {"smiles": "CCc1ccc(NC(=O)CN2C(=O)CSC2=O)cc1", "Potency": "inactive"}, {"smiles": "COC(=O)c1sccc1NC(=O)c1cc(OC)c(OC)c(OC)c1", "Potency": "inactive"}, {"smiles": "COc1ccc(Cl)cc1NC(=O)NCC1CCN(Cc2ccccc2F)CC1", "Potency": "inactive"}, {"smiles": "CCn1cc(C(=O)OCC(=O)Nc2cccc(C)c2)c(=O)c2ccc(C)nc21", "Potency": "inactive"}, {"smiles": "Cc1csc(NCC(=O)c2c[nH]c3ccccc23)n1", "Potency": "inactive"}, {"smiles": "CC(C)CC(=O)c1c[nH]c(C(=O)NCc2ccccc2)c1", "Potency": "inactive"}, {"smiles": "OC(CN1C2=NCCCN2c2ccccc21)c1ccc(Br)cc1", "note": "(stereo not drawn)", "Potency": "inactive"}, {"smiles": "Cc1ccc(C(=O)N2CCCC(c3ccccc3)=N2)cc1", "Potency": "inactive"}, {"smiles": "COc1ccc(OC)c(NC(=O)c2cc(-c3cc(F)ccc3OCC3CCCO3)n[nH]2)c1", "note": "(stereo not drawn)", "Potency": "8.2 µM (active)"}, {"smiles": "CC(=O)NCC(=O)N1CCC(n2nccc2NC(=O)CCCc2ccccc2)CC1", "Potency": "inactive"}, {"smiles": "CO[C@@H]1CN(C)C(=O)c2cc(NC(=O)C3CC3)ccc2OC[C@H](C)N(C(=O)CN2CCOCC2)C[C@@H]1C", "Potency": "inactive"}, {"smiles": "O=C(NCc1ccccc1)C(=O)NCC(c1ccco1)S(=O)(=O)c1ccc(Cl)cc1", "note": "(stereo not drawn)", "Potency": "23.1 µM (active)"}, {"smiles": "COC(=O)C1(C(=O)OC)C/C=C\\CN(S(=O)(=O)c2ccccc2[N+](=O)[O-])CCC1", "Potency": "inactive"}, {"smiles": "Cc1cc(C)cc(NC(=O)CN2C(=O)c3ccccc3C2=O)c1", "Potency": "inactive"}, {"smiles": "COc1cccc(-c2ccc3c(c2)N(Cc2ccccc2OC)C(=O)C(C)S3)c1", "note": "(stereo not drawn)", "Potency": "25.9 µM (active)"}, {"smiles": "COc1ccc(-c2cc(C(F)(F)F)nc(S(C)(=O)=O)n2)cc1OC", "Potency": "2.06 µM (active)"}, {"smiles": "O=[N+]([O-])c1ccccc1NCc1ccccc1Cl", "Potency": "inactive"}, {"smiles": "Cc1ccc(C)c(NC(=O)CCC(=O)N/N=C2/CC(=O)CC(C)(C)C2)c1", "Potency": "inactive"}, {"smiles": "CN(C)CCn1c2c(c(SCC(=O)Nc3ccccc3C(F)(F)F)nc1=O)CCCC2", "Potency": "inactive"}, {"smiles": "O=C1N[C@@H](c2ccccc2)COC(=O)[C@H](Cc2ccc(F)cc2)C/C=C\\C[C@@H]1CC(=O)N(CCO)Cc1ccccc1", "Potency": "23.1 µM (active)"}, {"smiles": "O=C1CCC[C@@H]2C[C@@]3(C[C@@H]4CCN1[C@H]24)Nc1ccccc1NC3=NCc1ccccc1", "Potency": "inactive"}, {"smiles": "COc1ccc(C(=O)CSc2nnc(-c3ccco3)o2)cc1", "Potency": "inactive"}, {"smiles": "CC(Sc1nnc(CNC(=O)c2ccccc2F)n1C)C(=O)Nc1nccs1", "note": "(stereo not drawn)", "Potency": "inactive"}, {"smiles": "O=C1c2ccccc2C(=O)N1c1ccc(S(=O)(=O)N2CCOCC2)c2ccccc12", "Potency": "inactive"}, {"smiles": "Cc1cccc(C(=O)N2CCN(S(=O)(=O)N3CCCCC3)CC2)c1", "Potency": "inactive"}, {"smiles": "NC(=O)C1(Nc2ccc(-c3ccccc3)cc2)CCCC1", "Potency": "inactive"}, {"smiles": "Cc1ccc2c(=O)cc(C(=O)NCCc3ccc(S(N)(=O)=O)cc3)oc2c1C", "Potency": "inactive"}, {"smiles": "COc1ccccc1-c1cc(C(=O)N2CCCCC2)no1", "Potency": "inactive"}, {"smiles": "NS(=O)(=O)c1ccc(CNC(=O)c2cccc(Oc3ccccc3)c2)cc1", "Potency": "inactive"}, {"smiles": "Cc1ccc2cccc(NC(=O)C(C)Oc3ccc(C)c(C)c3)c2n1", "note": "(stereo not drawn)", "Potency": "20.6 µM (active)"}, {"smiles": "CN(Cc1ccc(C(F)(F)F)cc1)C(=O)[C@H]1O[C@@H](n2cnc3c(N)ncnc32)[C@H](O)[C@@H]1O", "Potency": "inactive"}, {"smiles": "O=C1Nc2ccccc2NC(c2ccc3c(c2)OCO3)=C1N(Cc1ccc(F)cc1)C(=O)c1ccco1", "Potency": "16.4 µM (active)"}, {"smiles": "C=CCn1c(=S)[nH]c2nc3c(cc2c1=O)COC(C)(C)C3", "Potency": "inactive"}, {"smiles": "Cc1ccc(C(=O)O)cc1N1C(=O)CCCC1=O", "Potency": "inactive"}, {"smiles": "COc1cccc(CC(=O)N2CCCC(CCC(=O)N3CCN(c4ccccn4)CC3)C2)c1", "note": "(stereo not drawn)", "Potency": "inactive"}, {"smiles": "Cc1nc([N+](=O)[O-])nn1C12CC3CC(CC(Br)(C3)C1)C2", "Potency": "23.1 µM (active)"}, {"smiles": "CCOC(=O)N1CCN(C(=O)C2CCN(c3ncnc4c3sc3cccc(F)c34)CC2)CC1", "Potency": "8.2 µM (active)"}, {"smiles": "O=C(O)c1ccc(/C=N/NC(=O)c2ccc(Br)cc2)cc1", "Potency": "inactive"}, {"smiles": "Cc1cccc(C)c1OCC(=O)NC(Cc1c[nH]c2ccccc12)C(=O)O", "note": "(stereo not drawn)", "Potency": "inactive"}, {"smiles": "O=S(=O)(c1ccccc1)c1nc(Cc2ccccc2)oc1N1CCOCC1", "Potency": "inactive"}, {"smiles": "O=C(c1cn(-c2ccccc2)nc1-c1cccnc1)N1CCN(S(=O)(=O)c2ccccc2F)CC1", "Potency": "inactive"}, {"smiles": "Cc1ncoc1C(=O)N1CCCC(C(=O)c2ccc3c4c(cccc24)CC3)C1", "note": "(stereo not drawn)", "Potency": "18.4 µM (active)"}, {"smiles": "COc1cccc(-c2nc3cc(C)ccc3o2)c1", "Potency": "inactive"}, {"smiles": "FC(F)(F)c1cccc(Cc2noc(CN3CCC(N4CCCCC4)CC3)n2)c1", "Potency": "inactive"}, {"smiles": "Cc1ccc(OC(=O)c2cncc(Br)c2)c(C)c1", "Potency": "inactive"}, {"smiles": "Cc1ccc(-n2c(SCC(=O)NCCC3=CCCCC3)nc3n[nH]c(C)c3c2=N)cc1Cl", "Potency": "11.6 µM (active)"}, {"smiles": "O=C(NNc1cc(Cl)cc(Cl)c1)c1c(F)cccc1Cl", "Potency": "inactive"}, {"smiles": "O=S1(=O)CC(N2CCN(CCO)CC2)CN1C1CCCC1", "note": "(stereo not drawn)", "Potency": "inactive"}, {"smiles": "CN(CC(=O)NNC(=O)CNC(=O)c1ccccc1Cl)S(=O)(=O)c1ccc(Cl)cc1", "Potency": "inactive"}, {"smiles": "Cc1cc(N2CCOCC2)nc(-c2ccc(Br)cc2)n1", "Potency": "inactive"}, {"smiles": "CC(=O)c1cccc(NC(=O)Nc2ccc(C)cc2)c1", "Potency": "inactive"}, {"smiles": "COc1ccccc1CN1CCCC(N2CCN(c3ccc(F)cc3)CC2)C1", "note": "(stereo not drawn)", "Potency": "inactive"}, {"smiles": "S=C(NNC(=S)NC1CC2C=CC1C2)NC1CC2C=CC1C2", "note": "(stereo not drawn)", "Potency": "inactive"}, {"smiles": "CCCCN(C)C(=O)c1ccc2c(c1)N(CC)C(=O)c1ccccc1S2(=O)=O", "Potency": "inactive"}, {"smiles": "COc1ccc(OCC(=O)N2CCOCC2)cc1", "Potency": "inactive"}, {"smiles": "Cc1cccc(C(=O)NNC(=O)c2cccc([N+](=O)[O-])c2)c1", "Potency": "inactive"}, {"smiles": "O=C(c1c(F)cccc1Cl)N1CCN(c2ccccn2)CC1", "Potency": "inactive"}, {"smiles": "CCc1ccc(NC(=O)c2sc3nc4c(cc3c2N)CN(CC)CC4)cc1", "Potency": "23.1 µM (active)"}, {"smiles": "CC(C)n1cnc2c(NCc3ccccc3)cc(OCC3CCN(C)CC3)cc21", "Potency": "20.6 µM (active)"}, {"smiles": "CNCC(O)CN1CCN(c2ccccc2OC)CC1", "note": "(stereo not drawn)", "Potency": "inactive"}, {"smiles": "CCSc1nsc(NC(=O)Nc2ccccc2OC)n1", "Potency": "inactive"}, {"smiles": "COc1cc(OC)c(OC)cc1/C=N/Nc1ncnc2c1[nH]c1ccc(C)cc12", "Potency": "inactive"}, {"smiles": "Cc1ccc(N2C(=O)C(CC(=O)Nc3cccc(F)c3)N(CCc3ccncc3)C2=O)cc1", "note": "(stereo not drawn)", "Potency": "inactive"}]}]}
